In PubChem BioAssay (NCI):
The panel holds about 83,000 compounds, 20% with a hit somewhere; the sample as a whole holds those more often.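 The endpoint reported here, percent growth, reads 100 for growth as untreated, 0 for no net growth and -100 for all cells dead.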 Activity calls are given as the source filed them. The calls were made as follows: active = growth percent below 10; inactive = the rest.

Tests used:
Assay in all cases: NCI-60 one-dose screen, 48 h (100 = growth as untreated, 0 = no growth, -100 = all killed)
Conditions in all cases: 10 µM unless noted
[1] = test system: HCT-15 colon
[2] = test system: HT29 colon
[3] = test system: SNB-75 CNS
[4] = test system: SNB-19 CNS
[5] = test system: U251 CNS
[6] = test system: PC-3 prostate
[7] = test system: SK-MEL-5 melanoma
[8] = test system: UACC-62 melanoma
[9] = test system: LOX IMVI melanoma
[10] = test system: SK-MEL-2 melanoma
[11] = test system: EKVX NSCLC
[12] = test system: SN12C renal
[13] = test system: UO-31 renal
[14] = test system: TK-10 renal
[15] = test system: ACHN renal
[16] = test system: CAKI-1 renal
[17] = test system: A498 renal
[18] = test system: HL-60(TB) leukemia
[19] = test system: CCRF-CEM leukemia
[20] = test system: SK-MEL-28 melanoma

Measured: growth

COc1cc2c(cc1OC)-c1c3c(cc4c1[C@@H](C2)N(C)CC4)OCO3
active: [13] 9.51%
inactive: [1] 29% | [2] 29% | [3] 57.9% | [4] 48.4% | [5] 39.3% | [6] 39.8% | [7] 57.9% | [8] 45.2% | [9] 26.2% | [10] 87.9% | [11] 66.7% | [12] 43.8% | [14] 67.3% | [15] 18.6% | [16] 46.9% | [17] 57% | [18] 32.5% | [19] 42.1%

CC(C)CCC1C(=O)NC(=O)NC1=O
inactive: [1] 101% | [2] 98.4% | [3] 104% | [4] 115% | [5] 97.6% | [6] 98% | [7] 103% | [8] 96.7% | [9] 104% | [20] 101% | [11] 96.1% | [12] 96.3% | [13] 86.9% | [16] 102% | [17] 86.6% | [18] 99.7% | [19] 106%

CCC(Br)(CC)C(=O)NC(N)=O
inactive: [1] 103% | [2] 108% | [3] 86.1% | [4] 104% | [5] 105% | [6] 91.4% | [7] 99.2% | [8] 100% | [9] 102% | [20] 109% | [11] 107% | [12] 103% | [13] 93.2% | [14] 104% | [15] 109% | [16] 98.2% | [17] 104% | [18] 99.6% | [19] 102%

N#CC(N)c1ccccc1 (centres undefined)
inactive: [1] 104% | [2] 111% | [3] 97.4% | [4] 105% | [5] 105% | [6] 104% | [7] 101% | [8] 99.5% | [9] 101% | [20] 113% | [10] 122% | [12] 104% | [13] 86.3% | [14] 109% | [15] 105% | [16] 102% | [17] 81.2% | [18] 102% | [19] 107%
